GDH-TPI inh: counter-screen for M. tuberculosis FBA inhibitors: GDH-TPI coupled enzymes; GDH-TPI coupled enzyme counterscreen, NADH absorbance; inhibition, % at 4.8 µM; 1.2% of 360,000 active; in the data active = inhibition above about 30%
Mtb betalactam: beta-lactam sensitization of Mtb H37Rv; M. tuberculosis H37Rv growth with meropenem, percent inhibition; inhibition, % at 25 µM; 0.27% of 330,000 active; call rule not given here;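 also: growth measured after seven days incubation then overnight dye step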
Mtb hypoxia inh: reduces hypoxia-regulated biosensor signal in M. tuberculosis. M. tuberculosis hypoxia-regulated fluorescent reporter, fluorescence. 0.1% of 300,000 active. AID 1159583. fluorescence inhibition, % (no concentration beside the values); in the data active = fluorescence inhibition mostly above about 23%, no sharp cut-off; inactive = mostly below about 17%
FBA Mtb inh: inhibits M. tuberculosis FBA enzyme | P9WQA3 | purified M. tuberculosis FBA, fluorescence read-out | inhibition, % at 1 µM | 2.3% of 360,000 active; in the data active = inhibition above about 27%
Target sequence (P9WQA3 whole entry, looked up): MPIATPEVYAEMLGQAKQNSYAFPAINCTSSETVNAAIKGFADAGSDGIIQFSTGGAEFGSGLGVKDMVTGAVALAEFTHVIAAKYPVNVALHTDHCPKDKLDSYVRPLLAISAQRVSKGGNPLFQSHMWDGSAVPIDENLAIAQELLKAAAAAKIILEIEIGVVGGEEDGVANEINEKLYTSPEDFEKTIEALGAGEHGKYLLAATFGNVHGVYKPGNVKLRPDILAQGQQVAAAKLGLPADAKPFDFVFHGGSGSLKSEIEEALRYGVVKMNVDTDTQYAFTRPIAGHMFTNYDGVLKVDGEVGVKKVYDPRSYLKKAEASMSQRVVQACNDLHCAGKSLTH
DUSP3 inh: inhibitors of human VHR1 phosphatase (DUSP3). P51452. recombinant VHR phosphatase, pNPP absorbance. inhibition, % at 13.3 µM. 0.52% of 290,000 active; in the data active = inhibition above about 50%
Target sequence (P51452 whole entry, looked up): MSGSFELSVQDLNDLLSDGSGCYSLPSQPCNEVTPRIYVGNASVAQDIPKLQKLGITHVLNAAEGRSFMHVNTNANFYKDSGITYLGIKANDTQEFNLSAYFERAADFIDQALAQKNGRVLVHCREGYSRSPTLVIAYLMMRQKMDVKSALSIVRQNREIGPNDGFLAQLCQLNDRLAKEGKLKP
Hits are given with their value; – = inactive; ? = inconclusive; · = no result given; + = active, no number. An excerpt weighted towards active compounds, which were near 3.6% of everything screened.

SMILES	GDH-TPI inh	Mtb betalactam	Mtb hypoxia inh	FBA Mtb inh	DUSP3 inh
CCC1CCCCN1S(=O)(=O)c1ccc(C(=O)Nc2nnc(-c3cccs3)o2)cc1 (configuration not stated)	68	–	–	–	–
Cc1ccc(C(=O)NNC(=O)CSc2nnc3c(n2)[nH]c2ccc(F)cc23)cc1	–	–	–	–	57
CCOP(=O)(OCC)C(=NOC(=O)c1ccc(Cl)cc1Cl)C(N)=O	·	·	–	·	·
COc1ccccc1-c1ccc(C(=O)O)o1	–	–	·	131	–
O=C1NC(=Nc2ccccc2Cl)S/C1=C\c1cccc([N+](=O)[O-])c1O	36	–	·	–	–
Cc1ccccc1NCC(=O)NN=C/C(Br)=C/c1ccccc1	·	·	–	·	·
Cc1ccc(N2CC(NS(=O)(=O)c3cccnc3)CC2=O)cc1C (configuration not stated)	–	–	–	–	·
COC(=O)CSc1nc2ccc(C)cc2[nH]1	–	–	·	–	–
O=C(Nc1cccnc1)C(N=Nc1cccnc1)=C(O)c1ccccc1	·	·	–	·	·
CC1CCC(NC(=O)c2cc(C3CC3)nn2-c2ccccc2)CC1 (configuration not stated)	–	–	–	+	·
COc1ccc(CNC(=O)C2CCN(C(=O)N3CCOc4ccc(C)cc43)CC2)cc1	–	–	–	–	51
Cc1ccc(NN=C(C#N)C(N)=S)cc1C	·	·	–	·	·
CCC1(CC)C(=O)C2=C3C(CC(C(=O)OC)CC(C(=O)OC)C31)n1c(=O)n(C)c(=O)n1C2C (configuration not stated)	·	·	–	·	·
CCCCn1c(-c2ccc(Cl)c(Cl)c2)nc2cc3[nH]c(=O)c(C(C)C)nc3cc21	–	–	–	–	–
CCOC1OC(C(=O)N2CCOCC2)=CC(c2ccc(C(F)(F)F)cc2)C1CCCO (configuration not stated)	·	·	–	·	·
Cc1cccc(NC(=O)C2CCN(S(=O)(=O)c3c(C)noc3/C=C/c3ccco3)CC2)n1	–	–	–	–	–
Cc1c(C(=O)/C=C/N(C)C)nnn1-c1ccc(F)c(Cl)c1	35	–	–	–	–
NC(=O)COc1ccc2cc(-c3ccccc3)c(=O)oc2c1	30.8	–	–	+	–
C=CCn1c(=O)c2c(nc(-c3ccc(S(=O)(=O)O)cc3)n2C)n(C)c1=O	–	–	–	+	·
Cc1cccc(OCC(=O)N/N=C/C=C/c2ccco2)c1	–	–	·	–	–
CC(=NCc1ccccc1)c1ccc(O)cc1O	34	·	·	–	·
CC(=O)C1=C(O)C(=O)N(c2ccc(S(N)(=O)=O)cc2)C1c1cccc([N+](=O)[O-])c1 (configuration not stated)	–	–	–	–	–
O=C(CNC(=O)c1cccs1)NN=Cc1cccc(Br)c1	·	·	–	·	·
CC(C)c1ccc(C=Nn2cnnc2)cc1	·	·	–	·	·
Cc1ccc(S(=O)(=O)c2c(N)n(Cc3ccco3)c3nc4ccccc4nc23)cc1C	40	–	–	91	–
SMILES	GDH-TPI inh	Mtb betalactam	Mtb hypoxia inh	FBA Mtb inh	DUSP3 inh
CC1(C)CC(N2CCN(c3ccccc3)CC2)=CC(=[N+]2CCCC2)C1	45	–	–	–	–
CC(C)C(=O)Nc1cccc(-c2nc3ccccc3o2)c1	–	–	–	–	–
Cc1ccc(-c2cc(C(F)F)n3ncc(C(=O)N4CCc5ccccc54)c3n2)cc1	–	–	–	–	–
Cc1ccc(C=C(NC(=O)c2ccccc2)C(=O)NCCc2ccccn2)o1	·	·	–	·	·
O=C(NN=Cc1ccc(N(CCCl)CCCl)cc1)C(=O)c1c[nH]c2ccccc12	43	·	–	–	·
O=S(=O)(N/N=C\C=C\c1ccccc1)c1ccccc1	31	–	·	–	·
Cc1ccc2oc(=O)cc(CN3CC(C)OC(C)C3)c2c1 (configuration not stated)	–	–	–	–	–
O=C1CN=C(c2ccc(F)cc2)c2oc3ccccc3c2N1	–	–	–	–	–
O=C(N/N=C/c1cccnc1)c1cccc(N2CCCC2=O)c1	–	–	·	–	–
O=[N+]([O-])c1cccc(S(=O)(=O)NN=Cc2ccc3c(c2)OCO3)c1	·	·	–	·	·
N#Cc1ccc2c(c1)nnn2-c1ccccc1	–	–	–	–	·
CCN(CC)c1ccc(/C=C2\C(=O)NC(=S)N(C)C2=O)o1	–	–	58	–	–
Cn1cccc1C(=O)NC(=O)COC(=O)CCNS(=O)(=O)c1ccc(Cl)cc1	–	–	–	–	·
COc1cc(C(=O)NNC(=S)NC(=O)/C=C/c2ccccc2)cc(OC)c1OC	43.5	–	–	–	–
Cc1ccsc1/C=N/N=C/c1sccc1C	33	–	·	–	–
COc1ccc(C(=O)NCC(=O)N/N=C/C(C)=C/c2ccco2)cc1OC	41	–	·	–	–
COc1ccc(CNC(=O)c2cc3cccc(OC)c3oc2=N)cc1	–	–	–	–	54
COCCCNc1nc2nonc2nc1N(C)CC1CCCN1C (configuration not stated)	36.1	–	–	–	–
COc1cccc2[nH]c3c(N4CCCCC4)ncnc3c12	–	–	–	–	–
COc1cc(C=NNc2ccc(Cl)c(C(=O)O)c2)ccc1OC(=O)c1cccs1	·	·	–	·	·
Cc1ccc(S(=O)(=O)c2c(N)n(CCCO)c3nc4ccccc4nc23)cc1	–	–	–	143	–
O=C(Cc1cccs1)NN=C/C=C/c1ccccc1[N+](=O)[O-]	·	·	–	·	·
CC(CC(=O)Nc1ccc2c(c1)c(=O)n(C)n2Cc1ccc(Cl)cc1)C(F)(F)F (configuration not stated)	–	·	·	143	·
COc1ccccc1C=NNC(=S)Nc1cccnc1	·	·	–	·	·
N=c1c(S(=O)(=O)c2ccc(Cl)cc2)cc2c(=O)n3ccccc3nc2n1CCN1CCOCC1	–	–	–	+	–
SMILES	GDH-TPI inh	Mtb betalactam	Mtb hypoxia inh	FBA Mtb inh	DUSP3 inh
COc1ccc(-c2ccc3c(c2)OC(=Cc2ccsc2)C3=O)cn1	·	·	–	·	·
CCN(CC)c1nc(N)c2c(N)n(-c3ccccc3C)c(=S)c(C#N)c2c1C#N	44.0	–	–	–	–
O=c1[nH]c2ccccc2c(O)c1-c1ccccc1	–	–	·	–	–
COc1ccc(C(=O)NN=Cc2ccc(OC)c(COc3ccc(F)cc3)c2)cc1	·	·	–	·	·
CC(C)n1cnc2c(oc3ccccc32)c1=O	–	–	–	–	–
CC(C)c1c(C(=O)NN=Cc2cccc3ccccc23)nnn1-c1nonc1N	·	·	–	·	·
COc1cc2c(-c3ccccc3)c(C)oc2cc1C=NNC(N)=S	·	·	–	·	·
Cc1cc(C)cc(C(=O)C=C2NC(=O)CS2)c1	·	·	–	·	·
OCC[C@@H]1C[C@@H](O)[C@H](O)[C@]2(CCCc3ccccc3O2)O1	–	–	·	–	52
Cc1cc2nc(-c3ccc(NC(=O)C(C)C)cc3)oc2cc1C	–	–	·	138	–
CCOc1cc(C=NNC(=O)C(=O)Nc2cc(Cl)ccc2C)ccc1O	·	·	–	·	·
O=C(Nc1ccc2c(c1)OCCO2)c1cnc2n(c1=O)CCS2	31	–	–	–	–
O=c1cc(-c2ccc(O)cc2)oc2ccc(O)cc12	37	–	–	–	–

Bioassay records (PubChem BioAssay)
